Among the data in PubChem BioAssay (NCI) are growth values, retold here.

This is part of a sample that, as a whole, favours compounds with a hit. Of some 83,000 tested, about 20% had one in any assay.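 A percent growth of 40 corresponds to 60% growth inhibition; 0 means no net growth; -100 means all cells died. Active threshold: below 10.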 The source made the active and inactive calls.

In the test the test system is MDA-MB-468 breast. The test can be described thus: NCI-60 one-dose screen, 48 h (100 = growth as untreated, 0 = no growth, -100 = all killed). Conditions: 10 µM unless noted.
On to `CC(=O)Nc1ccc2c(c1)C(=O)c1cccc(C(=O)O)c1-2`, for which the growth is 90.9% (inactive). `CCOC(=O)CSc1nc2sc3c(c2c(=O)n1-c1ccccc1)CCCCC3`: the growth is 122% (inactive). For `COc1ccc2cc(-c3ccnc4c(N=Nc5ccc(Cl)cc5)c(N)nn34)ccc2c1`, the growth was 98.8% (inactive). With `Nc1nc2c(c3cnccc13)C(c1cccc(Cl)c1)Cc1cnccc1-2` (centres undefined), the growth is -15.9% (active). `CCN(CC)CCNc1ccc(CO)c2oc3cc(Cl)ccc3c(=O)c12`: the growth is 68.1% (inactive).

As to `CCOC(=O)c1ccc(Nc2sc(C(=O)c3cccc([N+](=O)[O-])c3)c(N)c2C#N)cc1`, the growth was 4.24% (active). `COCCC[C@H]1O[C@@](O)([C@H](C)[C@@H]2CC(OC)C(O)/C=C(C)/C=C(C)/C=C(\C)C(OC3O[C@@H](C)[C@H](O)C(O)[C@@H]3O)C(C)/C=C(C)/C=C(OC)/C=C(\C)C(=O)O2)C(OC)C(O)[C@]1(C)O[C@H]1C[C@@H](O)[C@H](O[C@H]2C[C@](C)(O)[C@H](O)C(C)O2)C(C)O1` (some centres undefined): the growth is 9.61% (active).

Regarding `COC(=O)C(C)NC1=C(Cl)C(=O)C(NC(C)C(=O)OC)=C(Cl)C1=O` (centres undefined), the growth is 63.6% (inactive). Consider `CS(=O)(=O)c1ccc(Nc2nc(N[C@H]3CCCC[C@H]3N)nc3cc[nH]c(=O)c23)cc1`, for which the growth was -75.2% (active). Next, `COc1ccc(-c2nc3ccc(-c4nc5ccc(N6CCN(c7ccncc7)CC6)cc5[nH]4)cc3[nH]2)cc1OC`: -46.3% (active); `O=C(Cc1ccccc1)Nc1cccc(N=Cc2ccccc2O)c1`: 104% (inactive). As for `Cc1cc(-c2noc(C(F)(F)F)n2)ccc1N1CCN(c2cc(C(=O)N(C)C)no2)CC1`, the figure is 15.2% (inactive); as for `O=C(Nc1ccc2cc3ccc(NC(=O)N4CCCCCC4)cc3nc2c1)N1CCCCCC1`, -48.5% (active); as for `O=S(=O)(NCCCNc1nccc(-c2c(-c3ccc(F)c(O)c3)nc3sccn23)n1)c1ccc(F)cc1`, -0.153% (active). Regarding `COc1cc2nc(N3CCC[C@H](NC4=CC(=O)c5ccccc5C4=O)C3)nc(N)c2cc1OC`, the growth is -55.9% (active).

Consider `CCN(CC)CCOc1ccc(C(=C(C)c2ccc(Cl)cc2)c2ccc(OCCN(CC)CC)cc2)cc1`, for which the growth was -81.6% (active).

Take `O=C1Nc2cc(Cl)ccc2/C1=C\c1ccc(OCc2ccc(Br)cc2F)cc1`: the growth was -37.8% (active). `Cc1ccc(C(C)C)c(OCC(=O)O)c1`: the growth is 98.9% (inactive). Consider `COc1ccc(-c2nn(-c3ccccc3)cc2/C=C/C(=O)OCc2cn(-c3ccc(F)c(Cl)c3)nn2)cc1`, for which the growth is 72.2% (inactive). Next, `O=C(/C=C(/C=C/c1csc2ccccc12)OB(F)F)/C=C/c1csc2ccccc12`: -3.4% (active). As to `COc1ccc(/C=N\NC(=O)c2cnn(CC(O)c3ccccc3)c2N)cc1OCc1ccc(Cl)cc1` (centres undefined), the growth is 76.8% (inactive). Take `O=C1c2c(O)cc(O)cc2-c2c(-c3ccc(O)cc3)oc3cc(O)cc1c23`: the growth is 46.4% (inactive). Next, `O=C(Nc1cccnc1)c1ccc2ccc3ccc(C(=O)Nc4cccnc4)nc3c2n1`: -1.83% (active); `CC(=O)OC1CC2C(C)(C)CCC[C@]2(C)C2=C1C(O)=C(C(C)C)C(=O)C2=O` (some centres undefined): -49.5% (active); `O=[N+]([O-])c1ccccc1Nc1ccc2ccccc2c1`: 80.4% (inactive). `NS(=O)(=O)N(c1cc(C(F)(F)F)cc(C(F)(F)F)c1)C1CCN(Cc2ccc(C(F)(F)F)cc2)CC1`: the growth is -42.5% (active). Take `COC(=O)[C@]1(CCSC)N[C@H](c2cn(-c3ccccc3)nc2C)[C@@H]2C(=O)N(c3ccc(C)cc3)C(=O)[C@@H]21`: the growth is 127% (inactive).

For `O=C1c2ccccc2C(=O)N1OCc1ccccc1`, the growth is 125% (inactive).

In the case of `COc1ccc2c(c1)oc1c(C)c3c(c(C)c12)C(=O)N(CCN1CCOCC1)C3=O`, the growth was 106% (inactive). Consider `CC1SC(c2cccc(Oc3ccccc3)c2)N(CCc2cccs2)C1=O` (centres undefined), for which the growth is -45.5% (active). Regarding `NNC(=O)C1CC2c3ccccc3C1c1ccccc12` (centres undefined), the growth was 112% (inactive). In the case of `COc1ccc(-c2cnc(-c3ccncc3-c3cccc(OC)c3)o2)cc1`, the growth is 31.8% (inactive). As for `CC/C(Cc1ccccc1)=C(\c1ccc(OCCN2CCCC2)cc1)c1ccc(OC(C)=O)cc1`, the figure is 62.8% (inactive); as for `O=C(Nc1ccc(Nc2ccncc2)cc1)c1ccc([N+](=O)[O-])cc1`, -28.1% (active); as for `COc1cc(-c2cnc3nonc3n2)c(OC)c2c1OCO2`, 83.5% (inactive).

For `CC(C)(C)c1ccc(CCO)cc1`, the growth is 124% (inactive). Consider `O=S(=O)(Nc1cccc2cc(OS(=O)(=O)c3ccccc3)ccc12)c1ccccc1`, for which the growth is 13.4% (inactive). Next, `CC(=O)OC/C(C)=C\CC(C)COC(C)=O` (centres undefined): 98.5% (inactive).

On to `O=[N+]([O-])c1cccc(-c2nc3sccn3c2-c2ccnc(NCCNS(=O)(=O)c3ccc(C(F)(F)F)cc3)n2)c1`, for which the growth was 28.3% (inactive).
